Test results: PubChem BioAssay (NCI)
Compounds without any hit were thinned out: in the full panel of roughly 83,000, 20% have a hit.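 Values shown are percent growth following 48 h exposure of cells in 96-well plates to a single concentration of compound; below 10 was considered active.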 The source made the active and inactive calls.

How the values were obtained:
Assay in all cases: NCI-60 one-dose screen, 48 h (100 = growth as untreated, 0 = no growth, -100 = all killed)
HCT-15 colon = conditions: 10 µM unless noted
HT29 colon = conditions: 10 µM unless noted
SNB-75 CNS = conditions: 10 µM unless noted
SNB-19 CNS = conditions: 10 µM unless noted
PC-3 prostate = conditions: 10 µM unless noted
SK-MEL-5 melanoma = conditions: 10 µM unless noted
UACC-62 melanoma = conditions: 10 µM unless noted
LOX IMVI melanoma = conditions: 10 µM unless noted
SK-MEL-28 melanoma = conditions: 10 µM unless noted
EKVX NSCLC = conditions: 10 µM unless noted
UO-31 renal = conditions: 10 µM unless noted
TK-10 renal = conditions: 10 µM unless noted
ACHN renal = conditions: 10 µM unless noted
CAKI-1 renal = conditions: 10 µM unless noted
A498 renal = conditions: 10 µM unless noted
CCRF-CEM leukemia = conditions: 10 µM unless noted
MOLT-4 leukemia = conditions: 10 µM unless noted
SN12C renal = conditions: 10 µM unless noted
SK-MEL-2 melanoma = conditions: 10 µM
U251 CNS = conditions: 10 µM unless noted

Row | SMILES | growth (HCT-15 colon) | growth (HT29 colon) | growth (SNB-75 CNS) | growth (SNB-19 CNS) | growth (PC-3 prostate) | growth (SK-MEL-5 melanoma) | growth (UACC-62 melanoma) | growth (LOX IMVI melanoma) | growth (SK-MEL-28 melanoma) | growth (EKVX NSCLC) | growth (UO-31 renal) | growth (TK-10 renal) | growth (ACHN renal) | growth (CAKI-1 renal) | growth (A498 renal) | growth (CCRF-CEM leukemia) | growth (MOLT-4 leukemia) | growth (SN12C renal) | growth (SK-MEL-2 melanoma) | growth (U251 CNS)
1 | O=C1C=CC2(NN=C(c3ccccc3)N2c2ccc(Cl)cc2)c2cccc(O)c21 (stereo unspecified) | 18.7% (inactive) | 73% (inactive) | 33.1% (inactive) | 34.8% (inactive) | 39.1% (inactive) | -70.2% (active) | -33.1% (active) | 2.09% (active) | 52.6% (inactive) | 75.1% (inactive) | 28.2% (inactive) | 100% (inactive) | 61.1% (inactive) | 84% (inactive) | 91.3% (inactive) | 83.1% (inactive) | 61.8% (inactive) | – | – | –
2 | COc1c(OCCCN2CCOCC2)ccc2c3n(c(=NC(=O)c4cnc(N)nc4)nc12)CCN3 | 14.9% (inactive) | 3.56% (active) | -19.2% (active) | 10.8% (inactive) | 12% (inactive) | -48.7% (active) | -48.9% (active) | -41.9% (active) | -7.18% (active) | 13.2% (inactive) | -13.8% (active) | -21% (active) | – | 0.422% (active) | -60.7% (active) | 17.7% (inactive) | 6.38% (active) | 16.3% (inactive) | – | –
3 | COc1cccc2cc(-c3nc(C4CCC(C(=O)O)CC4)n4ncnc(N)c34)[nH]c12 (stereo unspecified) | 16.4% (inactive) | 14.3% (inactive) | -43.1% (active) | 15.7% (inactive) | 13.3% (inactive) | -28.7% (active) | -32.2% (active) | -4.84% (active) | -9.6% (active) | 11.6% (inactive) | -12.4% (active) | -22.3% (active) | 4.68% (active) | -22.7% (active) | -50.6% (active) | 9.93% (active) | 15.2% (inactive) | 14% (inactive) | – | –
4 | O=C(Cc1ccccc1)Nc1nnc(NC2CCN(c3nnc(NC(=O)Cc4ccccc4)s3)CC2)s1 | 99.4% (inactive) | 94.4% (inactive) | 106% (inactive) | 107% (inactive) | 87.1% (inactive) | 98.7% (inactive) | 89% (inactive) | 69.2% (inactive) | 107% (inactive) | 90.2% (inactive) | – | 110% (inactive) | 103% (inactive) | – | 43.8% (inactive) | 72.4% (inactive) | 91.3% (inactive) | 86% (inactive) | 122% (inactive) | –
5 | O=[N+]([O-])c1cc(Br)cc2c1[nH]c1ccc(Br)cc12 | 81.8% (inactive) | – | 19.9% (inactive) | 81.1% (inactive) | 60% (inactive) | 88.1% (inactive) | 67.7% (inactive) | 38% (inactive) | 89.8% (inactive) | 60.2% (inactive) | 25.5% (inactive) | 52.8% (inactive) | – | 51.4% (inactive) | 76.2% (inactive) | 65.2% (inactive) | 77.1% (inactive) | 82.7% (inactive) | – | –
6 | CC(=O)OCCC/C(=C\c1ccc2ccccc2c1)[N+](=O)[O-] | -69.4% (active) | – | -88.9% (active) | -39.5% (active) | -96.8% (active) | -94% (active) | -75.5% (active) | -83.3% (active) | -91.1% (active) | 42.1% (inactive) | -99.8% (active) | -64.4% (active) | -92.6% (active) | – | -22.4% (active) | -49.4% (active) | -26.1% (active) | -66.4% (active) | -68.5% (active) | -90.7% (active)
7 | Cc1cc(N(CCNc2ccnc3cc(Cl)ccc23)Cc2ccc3c(c2)OCO3)nc(N2CCCC2)n1 | 0.301% (active) | – | -46.7% (active) | 26.5% (inactive) | 36.1% (inactive) | -96.9% (active) | 18.2% (inactive) | -80.9% (active) | -58.7% (active) | 35.8% (inactive) | -56.2% (active) | -43.5% (active) | -49.1% (active) | – | -2.25% (active) | -0.451% (active) | -17.7% (active) | 27.9% (inactive) | -39.9% (active) | -17.6% (active)
8 | Cc1ccc(Nc2nccc(N(C)c3ccc4c(C)n(C)nc4c3)n2)cc1S(N)(=O)=O | 14.3% (inactive) | – | -25.9% (active) | 30.9% (inactive) | 45.2% (inactive) | -34% (active) | – | -30.1% (active) | 8.83% (active) | 25.7% (inactive) | -2.51% (active) | 21.2% (inactive) | – | 15.1% (inactive) | -57% (active) | 34% (inactive) | 5.93% (active) | 25.7% (inactive) | – | 18.8% (inactive)
9 | c1cc(OCCN2CCCCC2)cc(-c2n[nH]c3ccc(-c4ncn[nH]4)cc23)c1 | 79.7% (inactive) | – | 46.1% (inactive) | 86.2% (inactive) | 86.9% (inactive) | 43.4% (inactive) | 31.9% (inactive) | 30.8% (inactive) | 46.5% (inactive) | 76.7% (inactive) | 25.1% (inactive) | 74.5% (inactive) | 62.7% (inactive) | 26.6% (inactive) | 71% (inactive) | 84.9% (inactive) | 27% (inactive) | 68.2% (inactive) | – | 84% (inactive)
10 | COC(=O)[C@H](C)NC(=O)[C@@H](OC)[C@@H]1Cc2cc3cc(OC4CC(OC5CC(O)C(O)C(C)O5)C(O)C(C)O4)c(C)c(O)c3c(O)c2C(=O)[C@H]1OC1CC(OC2CC(OC3CC(C)(O)C(O)C(C)O3)C(O)C(C)O2)C(O)C(C)O1 (stereo partly specified) | 19.3% (inactive) | – | -63.8% (active) | 8.48% (active) | 8.21% (active) | -67.4% (active) | – | -27.4% (active) | -37.7% (active) | 21.9% (inactive) | 5.72% (active) | 13.1% (inactive) | -1.98% (active) | 27.5% (inactive) | – | 14.5% (inactive) | 0.969% (active) | 11.5% (inactive) | – | 7.45% (active)
11 | CCN1/C(=C/C=C/c2n(-c3ccccc3)c3ccc(-c4nc5ccccc5s4)cc3[n+]2CC)N(c2ccccc2)c2ccc(-c3nc4ccccc4s3)cc21 | 14.9% (inactive) | – | 18.6% (inactive) | 24.7% (inactive) | 16.2% (inactive) | -59.2% (active) | 30.5% (inactive) | 1.77% (active) | -8.49% (active) | 9.19% (active) | -7.26% (active) | -2.12% (active) | -3.27% (active) | – | -12.7% (active) | 24.5% (inactive) | 16.5% (inactive) | -2.95% (active) | -23.5% (active) | 4.79% (active)
12 | CC(N)C(Cc1ccc(Cl)cc1)c1ccc(Cl)cc1 (stereo unspecified) | 69.3% (inactive) | – | 48.6% (inactive) | 82.4% (inactive) | 37.5% (inactive) | 90.1% (inactive) | 92.4% (inactive) | 74.3% (inactive) | 62.6% (inactive) | 83.7% (inactive) | 55.8% (inactive) | 45.5% (inactive) | 80.5% (inactive) | 59.6% (inactive) | – | 65.6% (inactive) | 34.9% (inactive) | 87% (inactive) | -58% (active) | –
13 | CC(C)(C)c1ccc(Cn2cc(CSc3nc4ccccc4s3)nn2)cc1 | 99.7% (inactive) | – | 94% (inactive) | 89.8% (inactive) | 96.1% (inactive) | 106% (inactive) | 88.4% (inactive) | 103% (inactive) | 96.4% (inactive) | 98.3% (inactive) | 65.2% (inactive) | 88.7% (inactive) | 97.2% (inactive) | 82.9% (inactive) | – | 95% (inactive) | 95.7% (inactive) | 90.8% (inactive) | – | 93.3% (inactive)
14 | COc1cnc2c(c1)C(=O)c1c-2n(CCCN2CCC(N)CC2)c(=O)c2cc([N+](=O)[O-])ccc12 | 49% (inactive) | – | 60.9% (inactive) | 39.8% (inactive) | 40.7% (inactive) | 72.4% (inactive) | 49.8% (inactive) | 21.2% (inactive) | 116% (inactive) | 75.7% (inactive) | 63.7% (inactive) | 82.6% (inactive) | 19.8% (inactive) | 45.2% (inactive) | 62.6% (inactive) | 1.69% (active) | 0.263% (active) | 21.6% (inactive) | 109% (inactive) | 39.4% (inactive)
15 | CC(C)[C@@H]1CC[C@@H]2[C@@H]1[C@H](OC(=O)/C=C/c1ccccc1)[C@]1(C(C)C)C[C@@H](OC(=O)CO)[C@@]2(C)O1 | 78% (inactive) | – | 38.1% (inactive) | 99% (inactive) | 30% (inactive) | 81.2% (inactive) | 84.3% (inactive) | 81% (inactive) | 104% (inactive) | 63% (inactive) | 3.86% (active) | 94.9% (inactive) | 17% (inactive) | 65.5% (inactive) | -51.8% (active) | 77.1% (inactive) | 58.4% (inactive) | 49.7% (inactive) | – | 74.3% (inactive)
16 | CSC1=C(N)C(=O)c2[nH]cc(CO)c2C1=N | -89.2% (active) | – | -80.2% (active) | -92.2% (active) | -39.9% (active) | -98.8% (active) | -83.2% (active) | -84.9% (active) | -78% (active) | -56.6% (active) | -96% (active) | -83.7% (active) | 1.86% (active) | – | -89.6% (active) | 3.16% (active) | -24.3% (active) | -49% (active) | -52.3% (active) | -95.1% (active)
17 | CS(=O)(=O)CCNCc1ccc(-c2ccc3ncnc(Nc4ccc(OCc5cccc(F)c5)c(Cl)c4)c3c2)o1 | -3.39% (active) | – | -97.2% (active) | 3.57% (active) | -20.6% (active) | -98.9% (active) | -52.4% (active) | -72.5% (active) | -95.7% (active) | 29.9% (inactive) | 19.6% (inactive) | 7.31% (active) | 30.2% (inactive) | 40.1% (inactive) | 7.48% (active) | 5.76% (active) | 4.21% (active) | -17.9% (active) | – | -84.8% (active)
